# Experimental data: the supplement of paper PMC8975748
# Where a name gives a salt, the structure may show the parent alone.
# Test system: Saccharomyces cerevisiae BY4741 SeMeCo community
# Test: z-score of subpopulation abundance vs DMSO median, subpopulation auxotrophic for M; higher = larger share of this subpopulation than in DMSO controls
# Details: 10 µM; 24 h; SM minimal medium; subpopulation (auxotrophy): M
# Procedure: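 Fluorescent four-plasmid SeMeCo (self-establishing metabolically cooperating S. cerevisiae BY4741 community; plasmids pH-mRuby2, pL-mWasabi, pU-eCFP, pM-TagRFP657) was grown 24 h in minimal SM medium with each Selleck FDA-approved drug at 10 µM in 384-well plates. Cells were fixed and imaged by high-content confocal microscopy. For each auxotrophic subpopulation (and the prototroph), a z-score gives the deviation from the DMSO vehicle-control population median.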
row,Compound,z-score of subpopulation abundance
1,Cc1cc(O)cc(C)c1Cl [Chloroxylenol],0.89
2,C[N+]1(C)CCC(=C(c2ccccc2)c2ccccc2)CC1 [Diphemanil Methylsulfate],1.5
3,CC(=O)OC1CC2(C)C(CC(O)C3C4(C)CCC(O)C(C)C4CCC32C)C1=C(CCC=C(C)C)C(=O)O (stereo not given) [Fusidine],0.14
4,CCC[S+]([O-])c1ccc2[nH]c(NC(=O)OC)nc2c1 (stereo not given) [Albendazole Oxide],-0.33
5,O=C(O)c1cc(-c2ccc(F)cc2F)ccc1O [Diflunisal],-2.15
6,CCN(CC)CCOC(=O)c1ccc(N)cc1 [Procaine],-1.12
7,COCCOC(=O)C1=C(C)NC(C)=C(C(=O)OC/C=C/c2ccccc2)C1c1cccc([N+](=O)[O-])c1 (stereo not given) [Cilnidipine],-1.14
8,CSc1nc2cc(Cl)c(Oc3cccc(Cl)c3Cl)cc2[nH]1 [Triclabendazole],-9.19
9,CNCCCN1c2ccccc2CCc2ccccc21 [Desipramine Hydrochloride],1.14
10,NC12CC3CC(CC(C3)C1)C2 [Amantadine],-0.63
11,Cc1c(S(=O)(=O)O)oc2c1C(=O)C(=O)c1c-2ccc2c1CCCC2(C)C [Tanshinone IIA sulfonate (sodium)],1.72
12,CN(C)c1ccc(O)c2c1C[C@H]1C[C@H]3[C@H](N(C)C)C(=O)C(C(N)=O)=C(O)[C@@]3(O)C(=O)C1=C2O [Minocycline HCl],0.32
13,CC(C)(O/N=C(\C(=O)N[C@@H]1C(=O)N2C(C(=O)[O-])=C(C[n+]3ccccc3)CS[C@H]12)c1csc(N)n1)C(=O)O [Ceftazidime],-0.44
14,C=C[C@]1(C)C[C@@H](OC(=O)CS[C@@H]2C[C@H]3CC[C@@H](C2)N3C)[C@]2(C)[C@H](C)CC[C@]3(CCC(=O)[C@H]32)[C@@H](C)[C@@H]1O [Retapamulin],-0.9
15,CO/N=C(/C(=O)N[C@@H]1C(=O)N2C(C(=O)OCOC(=O)C(C)(C)C)=C(C)CS[C@H]12)c1csc(N)n1 [Cefetamet pivoxil hydrochloride],0.7
16,COc1cc(Cc2cnc(N)nc2N)cc(OC)c1OC [Trimethoprim],0.01
17,CCOC(=O)C1=C(C)NC(C)=C(C(=O)OC)C1c1cccc(Cl)c1Cl (stereo not given) [Felodipine],3.86
18,C[C@@H](O)[C@H]1C(=O)N2C(C(=O)O)=C(SCCNC=N)C[C@H]12 [Imipenem],0.92
19,NCC[C@H](O)C(=O)N[C@@H]1C[C@H](N)[C@@H](O[C@H]2O[C@H](CN)[C@@H](O)[C@H](O)[C@H]2O)[C@H](O)[C@H]1O[C@H]1O[C@H](CO)[C@@H](O)[C@H](N)[C@H]1O [Amikacin disulfate],-0.8
20,COc1cccc(-c2c(C)n(Cc3c(F)cccc3C(F)(F)F)c(=O)n(C[C@H](NCCCC(=O)O)c3ccccc3)c2=O)c1F [Elagolix Sodium],-0.72

row,Compound,z-score of subpopulation abundance
1,C[C@H](NCc1ccc(OCc2cccc(F)c2)cc1)C(N)=O [Safinamide],0.59
2,CN[C@@H]1[C@@H](O)[C@@H](O[C@@H]2[C@@H](O)[C@H](O[C@H]3OC(CN)=CC[C@H]3N)[C@@H](N)C[C@H]2N)OC[C@]1(C)O [Sisomicin sulfate],1.6
3,CC(C)NNC(=O)c1ccncc1 [Iproniazid],-0.2
4,Cn1c(=O)c2c(ncn2CC(O)CO)n(C)c1=O (stereo not given) [Dyphylline],-1.07
5,CC(C)c1c(C(=O)Nc2ccccc2)c(-c2ccccc2)c(-c2ccc(F)cc2)n1CC[C@@H](O)C[C@@H](O)CC(=O)O [Atorvastatin Calcium],0.46
6,CC1(C)S[C@@H]2[C@H](NC(=O)[C@H](N)c3ccccc3)C(=O)N2[C@H]1C(=O)OCOC(=O)[C@@H]1N2C(=O)C[C@H]2S(=O)(=O)C1(C)C [Sultamicillin Tosylate],0.72
7,Nc1ccc(S(=O)(=O)Nc2cnc3ccccc3n2)cc1 [Sulfaquinoxaline sodium],1.16
8,C=C[C@]1(C)C[C@@H](OC(=O)CSC(C)(C)CNC(=O)[C@H](N)C(C)C)[C@]2(C)[C@H](C)CC[C@]3(CCC(=O)[C@H]32)[C@@H](C)[C@@H]1O [Valnemulin HCl],0.05
9,COc1ccc(CN2CCN(C(c3ccc(F)cc3)c3ccc(F)cc3)CC2)c(OC)c1OC [Lomerizine 2HCl],-0.52
10,CN1C(C(=O)Nc2ccccn2)=C(O)c2sc(Cl)cc2S1(=O)=O [Lornoxicam],-0.04
11,COc1cc(/C=C/C(=O)N2CCN(CC(=O)N3CCCC3)CC2)cc(OC)c1OC [Cinepazide maleate],0
12,CC(C(=O)O)c1ccc2c(c1)Cc1cccnc1O2 (stereo not given) [Pranoprofen],-0.49
13,C=CC[C@@H]1/C=C(\C)C[C@H](C)C[C@H](OC)[C@H]2O[C@@](O)(C(=O)C(=O)N3CCCC[C@H]3C(=O)O[C@H](/C(C)=C/[C@@H]3CC[C@@H](O)[C@H](OC)C3)[C@H](C)[C@@H](O)CC1=O)[C@H](C)C[C@@H]2OC [Tacrolimus (FK506)],2.07
14,CN(C)CCCN1c2ccccc2Sc2ccc(Cl)cc21 [Chlorpromazine HCl],0.41
15,C#C[C@]1(O)CC[C@H]2[C@@H]3CCc4cc(O)ccc4[C@H]3CC[C@@]21C [Ethinyl Estradiol],0.05
16,CCN1CCCC1CNC(=O)c1cc(S(N)(=O)=O)ccc1OC (stereo not given) [Sulpiride],0.12
17,CN1[C@@H]2CC[C@H]1C[C@@H](OC(=O)c1c[nH]c3ccccc13)C2 [Tropisetron],1.72
18,Cc1cccc(N(C)C(=S)Oc2ccc3ccccc3c2)c1 [Tolnaftate],-0.22
19,CCCN[C@H]1CCc2nc(N)sc2C1 [Pramipexole 2HCl Monohydrate],0.15
20,CC[C@H](C)C[C@H](C)CCCCCCCCC(=O)N[C@H]1C[C@@H](O)[C@@H](NCCN)NC(=O)[C@@H]2[C@@H](O)CCN2C(=O)[C@H]([C@H](O)CCN)NC(=O)[C@H]([C@H](O)[C@@H](O)c2ccc(O)cc2)NC(=O)[C@@H]2C[C@@H](O)CN2C(=O)[C@H]([C@@H](C)O)NC1=O [Caspofungin Acetate],-8.37
